In the OligoGym collection:

Molecular target: ZFP62
Experiment: pooled miR-30 sensor sort-seq; sequence = guide strand
Conditions: shRNA
Also: reference of the scale not given here.

| Sequence | sensor-assay potency score (higher = more potent) |
| --- | --- |
| TTTCTCTCTAGTGTGGACCCTT | -0.0465 |
| TTTGCCACAGACATCACACTTG | 0.373 |
| TAGAGCGTGAGATATAGGCTTT | -0.26 |
| TTTTCTGCTGTAGACTAGGGTA | -0.796 |
| TAATTTCTTAACAGCATTGGTT | -0.651 |
| ATACATAAGGTCTCTCTCCGGT | 0.0569 |
| TTTTATGTTGAACAAGGCGGGA | -0.995 |
| TTATATTTGAAGGATTTCCCAC | -0.915 |
| TTCTGCTTGAGAAAAAAGCTTT | -0.449 |

Molecular target: ZFR2
Experiment: as above
Conditions: shRNA

| Sequence | sensor-assay potency score (higher = more potent) |
| --- | --- |
| TGCAGCTTGAAGACCTTCTGGT | 0.0557 |
| TAGCTTGGTGCCGTGTAGGCGG | -0.795 |
| TCCGTAGCTGTAACTGTCCTGG | -0.711 |
| TTAAGGTCGTTGAAACTGCACT | -0.864 |
| TAGTGAAGCTGGAGCTGCCTGG | -0.835 |
| TCTGTCTGGTCTCTCTCGCAGG | -0.775 |
| TATGGTGACCTGCATCCTGGGC | -0.904 |
| TTTCTTCCGGTACTGCAGCCGG | -0.948 |
| TCATCCTCGGTCACCATCTGGA | -0.791 |
| TGTCGCAGTAGTGAAGCTGGAG | -0.148 |
| TTCGTCGCTGAACACCTCCTCC | -0.823 |
| TTGGGTCTCGGCAGCTTGCTGG | -0.733 |

Molecular target: ZFR
Experiment: as above
Conditions: shRNA

| Sequence | sensor-assay potency score (higher = more potent) |
| --- | --- |
| TAGAACTTTGTGTATCTGGCGG | -0.255 |
| TTATATTGAAGTCTGTGTCTTC | 0.707 |
| TTACATATGAGTATGAATCCTG | 0.475 |
| TATAACCATAGTCAGTTGCTGT | -0.854 |
| TTTTTCATTACATCACTGCTAG | 0.0706 |
| TCTTCTTCTCGTCTTCGCCAGT | -1.15 |
| TATAACAGCAAGCTGTTTGGGT | 0.358 |
| TTGACATTTCTATCTCCTCGGA | -0.27 |
| TAGTTTTGTGTAGTAGCTGGGG | 0.0406 |
| TTGTGTAGGAGACATAAGCAGG | -0.979 |
| TTGTGTGTAACTTAACCACTTT | -0.519 |
| TTTCTCTACTAGTAACTCCATA | -1.22 |

Molecular target: ZHX1
Experiment: as above
Conditions: shRNA

| Sequence | sensor-assay potency score (higher = more potent) |
| --- | --- |
| TAACTATGTCTGTTCTAGCAAG | -1.35 |
| TTTCTCTTTAAACTTTTGGGGA | -0.716 |
| TTTTTTTACATATCTTGCCTGT | -0.102 |
| TAGACATACAGTATTAAACTGG | -0.456 |
| TTATGATGAACTGCAATCCGTT | -0.993 |
| TTTACTGATAGATATTCCCGAA | -0.468 |
| TTGTATTAGATTCAGAAGCTGA | -0.592 |
